Assay in all cases: DAPPL (digital affinity profiling via proximity ligation, sequencing); 10 mM Tris-HCl pH 7.5, 50 mM NaCl, 1 mM DTT, 4% glycerol, room temperature, 30 min; GST-TFs on glutathione beads, 16-mer random dsDNA library, 0.1% formaldehyde crosslink after washing; high values mean tight binding
The target in assay [1] is T1, FEV (Homo sapiens, UniProt Q99581 1-238).
T1 sequence: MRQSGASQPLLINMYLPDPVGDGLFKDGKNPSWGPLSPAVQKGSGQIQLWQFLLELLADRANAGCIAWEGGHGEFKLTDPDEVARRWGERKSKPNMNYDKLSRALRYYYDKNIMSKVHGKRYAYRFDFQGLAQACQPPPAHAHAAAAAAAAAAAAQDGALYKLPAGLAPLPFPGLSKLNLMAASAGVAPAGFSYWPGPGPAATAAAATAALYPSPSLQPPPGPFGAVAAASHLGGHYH
The note with it: protein: recombinant; tags: N-terminal GST; dsDNA, one strand shown. In outline:
(§1)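 Beads coated with glutathione captured GST-fused human transcription factors that had been expressed in yeast, and the factors were then given DNA barcodes and pooled with a tag-only sample. The pools were incubated with 200 nmole of a random double-stranded 16-mer DNA library in Tris/NaCl/DTT/glycerol buffer for 30 min at room temperature, washed, crosslinked with 0.1% formaldehyde and proximity-ligated with BsaI/T4 ligase at 37 °C for 1 h. PCR amplification and Illumina NextSeq500 sequencing came last. Binding signal is each hexamer's read frequency for a factor divided by its frequency for the tag-only sample.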

Assay [2] has as its target ETV5 (Homo sapiens, UniProt P41161 1-510). Conditions: protein: recombinant; tags: N-terminal GST; dsDNA, one strand shown. In outline: as §1
Assay [3] deals with HSF1 (Homo sapiens, UniProt Q00613 1-529). Conditions: protein: recombinant; tags: N-terminal GST; chain copies: 3; dsDNA, one strand shown. An outline of the steps:
as §1

For assay [4], the target named is T2, SPIC (Homo sapiens, UniProt Q8N5J4 1-248).
T2 sequence: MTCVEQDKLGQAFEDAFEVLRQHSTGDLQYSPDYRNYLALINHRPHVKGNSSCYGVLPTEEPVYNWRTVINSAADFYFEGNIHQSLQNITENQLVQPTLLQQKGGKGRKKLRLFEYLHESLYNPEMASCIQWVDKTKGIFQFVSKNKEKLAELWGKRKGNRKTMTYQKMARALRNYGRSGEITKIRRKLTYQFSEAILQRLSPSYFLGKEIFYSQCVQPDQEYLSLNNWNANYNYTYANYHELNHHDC
Conditions: protein: recombinant; tags: N-terminal GST; dsDNA, one strand shown. An outline of the steps: as §1

Assay [5] deals with ELF4 (Homo sapiens, UniProt Q99607 1-663). Conditions: protein: recombinant; tags: N-terminal GST; dsDNA, one strand shown. In outline: as §1
For assay [6], the target named is T3, ELK4 (Homo sapiens, UniProt P28324-2 1-405).
T3 sequence: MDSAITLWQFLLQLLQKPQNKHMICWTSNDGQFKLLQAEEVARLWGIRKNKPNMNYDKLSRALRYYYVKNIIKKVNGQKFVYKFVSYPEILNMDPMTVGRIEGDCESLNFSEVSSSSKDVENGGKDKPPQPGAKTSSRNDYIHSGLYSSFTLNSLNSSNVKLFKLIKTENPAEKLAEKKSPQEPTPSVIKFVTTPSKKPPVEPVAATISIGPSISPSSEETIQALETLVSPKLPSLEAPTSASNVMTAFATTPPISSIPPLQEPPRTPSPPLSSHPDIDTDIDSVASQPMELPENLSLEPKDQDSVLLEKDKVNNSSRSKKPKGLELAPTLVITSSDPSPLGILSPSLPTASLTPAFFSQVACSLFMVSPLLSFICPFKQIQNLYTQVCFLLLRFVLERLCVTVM
The note with it: protein: recombinant; tags: N-terminal GST; dsDNA, one strand shown. In outline:
as §1

Assay [7] has as its target T4, ETV2 (Homo sapiens, UniProt O00321 1-342).
T4 sequence: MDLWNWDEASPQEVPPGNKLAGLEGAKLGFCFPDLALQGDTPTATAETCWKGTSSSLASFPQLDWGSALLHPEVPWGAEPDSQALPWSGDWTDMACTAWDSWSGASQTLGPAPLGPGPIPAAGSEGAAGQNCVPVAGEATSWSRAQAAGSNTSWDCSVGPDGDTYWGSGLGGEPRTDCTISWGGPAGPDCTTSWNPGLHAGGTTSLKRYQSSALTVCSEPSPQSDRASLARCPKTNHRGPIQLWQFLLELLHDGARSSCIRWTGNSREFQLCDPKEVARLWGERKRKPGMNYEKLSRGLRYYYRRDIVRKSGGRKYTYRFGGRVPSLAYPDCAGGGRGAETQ
The note with it: protein: recombinant; tags: N-terminal GST; dsDNA, one strand shown. An outline of the steps:
as §1

Assay [8] has as its target T5, ELF3 (Homo sapiens, UniProt P78545 1-371).
T5 sequence: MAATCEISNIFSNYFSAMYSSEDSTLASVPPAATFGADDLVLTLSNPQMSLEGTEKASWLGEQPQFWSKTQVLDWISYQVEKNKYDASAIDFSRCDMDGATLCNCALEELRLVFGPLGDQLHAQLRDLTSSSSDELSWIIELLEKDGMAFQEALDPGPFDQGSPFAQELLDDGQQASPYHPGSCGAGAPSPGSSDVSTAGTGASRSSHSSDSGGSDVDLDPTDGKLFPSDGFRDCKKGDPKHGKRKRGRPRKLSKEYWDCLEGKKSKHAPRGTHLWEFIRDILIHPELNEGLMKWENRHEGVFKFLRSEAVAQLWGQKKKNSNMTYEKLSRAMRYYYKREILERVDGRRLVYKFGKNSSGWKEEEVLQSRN
The note with it: protein: recombinant; tags: N-terminal GST; dsDNA, one strand shown. An outline of the steps:
as §1

In assay [9] the target is CRX (Homo sapiens, UniProt O43186 1-299). The note with it: protein: recombinant; tags: N-terminal GST; dsDNA, one strand shown. An outline of the steps:
as §1

The target in assay [10] is ETV1 (Homo sapiens, UniProt P50549 1-477). Conditions: protein: recombinant; tags: N-terminal GST; dsDNA, one strand shown. In outline:
as §1

Assay [11] addresses T6, ERF (Homo sapiens, UniProt P50548 1-548).
T6 sequence: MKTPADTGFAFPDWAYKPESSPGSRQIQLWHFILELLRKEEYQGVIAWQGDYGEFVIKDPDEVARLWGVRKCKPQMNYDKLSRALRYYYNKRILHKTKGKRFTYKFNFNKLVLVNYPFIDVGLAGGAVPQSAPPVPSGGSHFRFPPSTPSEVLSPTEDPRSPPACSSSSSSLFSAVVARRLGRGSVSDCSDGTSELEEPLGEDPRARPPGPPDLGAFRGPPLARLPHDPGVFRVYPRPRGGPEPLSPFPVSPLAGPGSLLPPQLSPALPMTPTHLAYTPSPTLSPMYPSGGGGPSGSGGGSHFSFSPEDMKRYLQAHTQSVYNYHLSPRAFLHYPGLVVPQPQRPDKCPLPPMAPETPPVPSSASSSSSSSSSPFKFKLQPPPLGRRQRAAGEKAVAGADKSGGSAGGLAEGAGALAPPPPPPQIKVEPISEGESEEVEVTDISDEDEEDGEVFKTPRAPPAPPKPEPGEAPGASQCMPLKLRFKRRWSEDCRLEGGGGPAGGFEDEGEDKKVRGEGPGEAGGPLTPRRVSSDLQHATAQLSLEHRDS
The note with it: protein: recombinant; tags: N-terminal GST; dsDNA, one strand shown. In outline: as §1

For assay [12], the target named is T7, ETV3L (Homo sapiens, UniProt Q6ZN32 1-361).
T7 sequence: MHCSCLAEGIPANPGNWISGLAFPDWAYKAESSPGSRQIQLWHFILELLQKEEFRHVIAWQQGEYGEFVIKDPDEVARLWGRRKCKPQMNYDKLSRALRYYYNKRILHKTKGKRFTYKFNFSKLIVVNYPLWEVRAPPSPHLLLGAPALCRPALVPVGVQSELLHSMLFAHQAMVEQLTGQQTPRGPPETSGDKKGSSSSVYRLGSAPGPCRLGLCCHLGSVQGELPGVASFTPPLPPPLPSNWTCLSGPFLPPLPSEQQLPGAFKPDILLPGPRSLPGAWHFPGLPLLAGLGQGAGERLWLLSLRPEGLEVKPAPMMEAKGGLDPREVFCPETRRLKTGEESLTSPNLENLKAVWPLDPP
The note with it: protein: recombinant; tags: N-terminal GST; dsDNA, one strand shown. In outline: as §1

Assay [13] has as its target T8, ETS2 (Homo sapiens, UniProt P15036 1-469).
T8 sequence: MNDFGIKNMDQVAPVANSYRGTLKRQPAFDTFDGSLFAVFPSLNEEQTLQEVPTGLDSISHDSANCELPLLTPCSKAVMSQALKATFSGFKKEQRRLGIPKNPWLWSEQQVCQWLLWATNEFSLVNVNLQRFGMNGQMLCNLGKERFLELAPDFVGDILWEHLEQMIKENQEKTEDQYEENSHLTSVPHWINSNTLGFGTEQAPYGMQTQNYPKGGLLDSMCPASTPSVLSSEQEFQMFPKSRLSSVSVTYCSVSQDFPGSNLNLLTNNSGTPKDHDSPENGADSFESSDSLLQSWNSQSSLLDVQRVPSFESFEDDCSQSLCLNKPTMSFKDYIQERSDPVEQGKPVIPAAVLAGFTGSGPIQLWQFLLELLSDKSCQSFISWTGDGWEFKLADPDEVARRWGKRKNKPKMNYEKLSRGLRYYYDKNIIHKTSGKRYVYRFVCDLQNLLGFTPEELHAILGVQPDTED
Conditions: protein: recombinant; tags: N-terminal GST; dsDNA, one strand shown. An outline of the steps:
as §1

For assay [14], the target named is T9, SPDEF (Homo sapiens, UniProt O95238 1-335).
T9 sequence: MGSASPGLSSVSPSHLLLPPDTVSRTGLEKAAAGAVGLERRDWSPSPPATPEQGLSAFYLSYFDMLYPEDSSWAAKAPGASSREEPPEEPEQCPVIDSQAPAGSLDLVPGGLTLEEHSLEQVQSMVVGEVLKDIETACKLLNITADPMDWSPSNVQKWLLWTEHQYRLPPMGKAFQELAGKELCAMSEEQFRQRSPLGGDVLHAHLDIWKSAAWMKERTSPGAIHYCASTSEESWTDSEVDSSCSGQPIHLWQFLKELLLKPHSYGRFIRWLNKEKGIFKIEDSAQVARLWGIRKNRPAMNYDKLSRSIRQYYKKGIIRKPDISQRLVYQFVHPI
The note with it: protein: recombinant; tags: N-terminal GST; dsDNA, one strand shown. In outline: as §1

The target in assay [15] is T10, ETV7 (Homo sapiens, UniProt Q9Y603 1-341).
T10 sequence: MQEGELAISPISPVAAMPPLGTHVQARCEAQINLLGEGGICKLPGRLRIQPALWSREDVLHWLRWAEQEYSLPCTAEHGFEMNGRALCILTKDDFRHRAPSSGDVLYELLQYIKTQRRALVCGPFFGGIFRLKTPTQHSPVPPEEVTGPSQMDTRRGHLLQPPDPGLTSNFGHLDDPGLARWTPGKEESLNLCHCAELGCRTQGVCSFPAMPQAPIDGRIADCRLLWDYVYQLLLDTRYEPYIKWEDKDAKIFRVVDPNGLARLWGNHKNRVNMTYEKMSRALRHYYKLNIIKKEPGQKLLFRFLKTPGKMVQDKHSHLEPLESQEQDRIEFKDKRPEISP
Conditions: protein: recombinant; tags: N-terminal GST; dsDNA, one strand shown. In outline:
as §1

Assay [16] deals with T11, ELF5 (Homo sapiens, UniProt Q9UKW6-2 1-255).
T11 sequence: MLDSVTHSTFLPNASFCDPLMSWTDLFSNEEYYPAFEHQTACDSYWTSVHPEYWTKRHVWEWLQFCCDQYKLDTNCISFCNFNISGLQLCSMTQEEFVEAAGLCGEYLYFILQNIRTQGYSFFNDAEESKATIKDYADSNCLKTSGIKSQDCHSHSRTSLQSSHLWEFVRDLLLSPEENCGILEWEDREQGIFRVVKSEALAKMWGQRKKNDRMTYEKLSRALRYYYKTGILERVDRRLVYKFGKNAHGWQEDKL
The note with it: protein: recombinant; tags: N-terminal GST; dsDNA, one strand shown. An outline of the steps:
as §1

Assay [17] addresses T12, ETV3 (Homo sapiens, UniProt P41162-2 1-143).
T12 sequence: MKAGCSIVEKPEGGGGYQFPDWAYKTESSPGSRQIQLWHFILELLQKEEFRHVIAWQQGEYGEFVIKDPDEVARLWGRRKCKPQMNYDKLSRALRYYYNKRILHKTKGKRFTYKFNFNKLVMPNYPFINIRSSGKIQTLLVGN
Conditions: protein: recombinant; tags: N-terminal GST; dsDNA, one strand shown. In outline:
as §1

Assay [18] has as its target ETV6 (Homo sapiens, UniProt P41212 1-452). The note with it: protein: recombinant; tags: N-terminal GST; dsDNA, one strand shown. In outline: as §1

Sequence of ETV1 (P50549 whole entry): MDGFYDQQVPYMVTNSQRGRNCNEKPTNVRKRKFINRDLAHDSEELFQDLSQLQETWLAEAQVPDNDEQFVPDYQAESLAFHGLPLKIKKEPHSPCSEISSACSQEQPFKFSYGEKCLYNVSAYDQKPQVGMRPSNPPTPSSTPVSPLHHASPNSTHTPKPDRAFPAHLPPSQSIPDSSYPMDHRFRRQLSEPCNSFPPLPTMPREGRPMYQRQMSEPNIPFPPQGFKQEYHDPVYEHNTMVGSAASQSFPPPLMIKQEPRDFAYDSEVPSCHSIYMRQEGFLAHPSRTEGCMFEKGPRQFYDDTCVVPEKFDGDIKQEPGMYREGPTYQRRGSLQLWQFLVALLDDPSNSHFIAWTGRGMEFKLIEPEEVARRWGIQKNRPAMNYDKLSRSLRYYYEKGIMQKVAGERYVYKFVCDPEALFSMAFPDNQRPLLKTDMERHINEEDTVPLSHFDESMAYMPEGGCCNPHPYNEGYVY
Sequence of ETV5 (P41161 whole entry): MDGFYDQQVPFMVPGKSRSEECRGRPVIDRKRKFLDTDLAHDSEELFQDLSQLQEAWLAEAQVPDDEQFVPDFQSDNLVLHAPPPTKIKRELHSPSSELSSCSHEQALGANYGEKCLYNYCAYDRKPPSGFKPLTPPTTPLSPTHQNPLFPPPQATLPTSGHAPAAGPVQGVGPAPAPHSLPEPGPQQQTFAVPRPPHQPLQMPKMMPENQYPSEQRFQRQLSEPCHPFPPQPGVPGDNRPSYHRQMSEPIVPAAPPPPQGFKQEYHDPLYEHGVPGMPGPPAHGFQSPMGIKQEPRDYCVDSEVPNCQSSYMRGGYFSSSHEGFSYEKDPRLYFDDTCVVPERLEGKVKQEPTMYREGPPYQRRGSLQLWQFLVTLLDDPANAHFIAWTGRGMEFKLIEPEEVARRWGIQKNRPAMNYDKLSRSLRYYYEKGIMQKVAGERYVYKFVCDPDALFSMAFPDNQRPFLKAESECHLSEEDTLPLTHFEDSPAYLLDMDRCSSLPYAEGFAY
Sequence of ELF4 (Q99607 whole entry): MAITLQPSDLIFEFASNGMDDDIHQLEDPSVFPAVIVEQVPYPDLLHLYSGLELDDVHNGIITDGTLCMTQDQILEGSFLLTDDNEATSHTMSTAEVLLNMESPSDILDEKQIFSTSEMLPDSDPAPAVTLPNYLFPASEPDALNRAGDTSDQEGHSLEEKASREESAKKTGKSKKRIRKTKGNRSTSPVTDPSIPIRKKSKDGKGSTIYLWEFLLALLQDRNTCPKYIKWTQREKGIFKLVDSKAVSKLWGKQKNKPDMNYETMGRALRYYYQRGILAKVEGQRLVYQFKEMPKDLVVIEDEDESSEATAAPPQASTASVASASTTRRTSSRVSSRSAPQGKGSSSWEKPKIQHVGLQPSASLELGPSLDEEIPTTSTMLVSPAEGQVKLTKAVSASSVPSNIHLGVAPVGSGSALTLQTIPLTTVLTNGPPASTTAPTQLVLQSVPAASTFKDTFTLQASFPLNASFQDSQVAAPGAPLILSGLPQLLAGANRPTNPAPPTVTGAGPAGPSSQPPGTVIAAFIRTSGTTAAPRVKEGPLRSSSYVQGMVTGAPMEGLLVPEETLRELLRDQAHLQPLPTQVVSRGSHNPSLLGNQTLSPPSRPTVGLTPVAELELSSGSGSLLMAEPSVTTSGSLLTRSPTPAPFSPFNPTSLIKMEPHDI
Sequence of CRX (O43186 whole entry): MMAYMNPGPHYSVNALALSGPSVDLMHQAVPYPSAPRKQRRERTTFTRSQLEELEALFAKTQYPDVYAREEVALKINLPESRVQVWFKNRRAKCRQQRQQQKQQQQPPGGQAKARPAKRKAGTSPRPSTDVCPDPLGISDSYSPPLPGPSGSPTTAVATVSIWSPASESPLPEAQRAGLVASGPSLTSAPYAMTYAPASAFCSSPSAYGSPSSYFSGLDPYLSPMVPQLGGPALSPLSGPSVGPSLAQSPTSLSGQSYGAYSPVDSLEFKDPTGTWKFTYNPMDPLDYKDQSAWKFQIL
Sequence of HSF1 (Q00613 whole entry): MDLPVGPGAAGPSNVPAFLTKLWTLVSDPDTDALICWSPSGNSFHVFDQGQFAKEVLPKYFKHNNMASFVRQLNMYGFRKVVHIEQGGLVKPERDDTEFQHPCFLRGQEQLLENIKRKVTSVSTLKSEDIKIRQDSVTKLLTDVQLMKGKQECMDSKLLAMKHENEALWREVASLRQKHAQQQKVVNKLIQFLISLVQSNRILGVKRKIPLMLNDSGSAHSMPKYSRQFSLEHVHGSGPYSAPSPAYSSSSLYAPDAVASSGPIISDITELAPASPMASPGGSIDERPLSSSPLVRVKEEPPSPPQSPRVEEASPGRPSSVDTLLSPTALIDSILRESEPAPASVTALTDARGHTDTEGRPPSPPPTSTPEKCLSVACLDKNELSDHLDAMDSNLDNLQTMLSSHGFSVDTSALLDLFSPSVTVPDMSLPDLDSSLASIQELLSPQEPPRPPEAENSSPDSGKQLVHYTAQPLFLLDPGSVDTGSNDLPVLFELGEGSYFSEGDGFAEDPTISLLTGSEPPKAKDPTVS
Sequence of ETV6 (P41212 whole entry): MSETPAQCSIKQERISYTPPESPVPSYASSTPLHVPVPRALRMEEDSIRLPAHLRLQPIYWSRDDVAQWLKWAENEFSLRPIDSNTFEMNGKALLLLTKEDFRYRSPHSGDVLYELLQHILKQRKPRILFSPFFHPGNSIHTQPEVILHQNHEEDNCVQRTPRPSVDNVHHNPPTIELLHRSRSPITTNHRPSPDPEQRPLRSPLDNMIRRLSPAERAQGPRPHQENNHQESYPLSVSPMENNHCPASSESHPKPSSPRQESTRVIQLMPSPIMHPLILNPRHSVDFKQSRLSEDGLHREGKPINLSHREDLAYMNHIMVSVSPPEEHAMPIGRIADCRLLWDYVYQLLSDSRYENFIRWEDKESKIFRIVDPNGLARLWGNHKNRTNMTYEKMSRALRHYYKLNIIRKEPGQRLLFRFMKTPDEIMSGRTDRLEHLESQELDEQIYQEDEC

For ACTATT, the binding signal was 1.25 fold enrichment (6-mer frequency, TF over GST control) in assay [1]; 1.22 fold enrichment (6-mer frequency, TF over GST control) in assay [2]; 1.33 fold enrichment (6-mer frequency, TF over GST control) in [3]; 1.44 fold enrichment (6-mer frequency, TF over GST control) in assay [4]; 1.3 fold enrichment (6-mer frequency, TF over GST control) in assay [5]; 1.35 fold enrichment (6-mer frequency, TF over GST control) in assay [6]. The binding signal was 1.31 fold enrichment (6-mer frequency, TF over GST control) in assay [7]; 1.32 fold enrichment (6-mer frequency, TF over GST control) in assay [8]; 1.28 fold enrichment (6-mer frequency, TF over GST control) in assay [9]; 1.28 fold enrichment (6-mer frequency, TF over GST control) in assay [10]; 1.22 fold enrichment (6-mer frequency, TF over GST control) in assay [11]; 1.27 fold enrichment (6-mer frequency, TF over GST control) in assay [12]. Also, the binding signal was 1.37 fold enrichment (6-mer frequency, TF over GST control) in [13]; 1.13 fold enrichment (6-mer frequency, TF over GST control) in [14]; 1.32 fold enrichment (6-mer frequency, TF over GST control) in [15]; 1.29 fold enrichment (6-mer frequency, TF over GST control) in assay [16]; 1.35 fold enrichment (6-mer frequency, TF over GST control) in assay [17]; 1.43 fold enrichment (6-mer frequency, TF over GST control) in assay [18].

The record behind these values is article PMC7862700, “An all-to-all approach to the identification of sequence-specific readers for epigenetic DNA modifications on cytosine”.
